Holding throughout (experiment): NCI-60 one-dose screen, 48 h (100 = growth as untreated, 0 = no growth, -100 = all killed)
The test system of one assay is NCI-H23 lung. Conditions: 10 µM unless noted.
A further assay has as its system HOP-62 NSCLC. To be noted: 10 µM unless noted.
The next assay has as its system NCI-H460 lung. To be noted: 10 µM unless noted.
In the next assay the test system is HOP-92 NSCLC. Conditions: 10 µM unless noted.
A further assay concerns NCI-H522 lung. To be noted: 10 µM.
For another assay, the system named is A549/ATCC NSCLC. Conditions: 10 µM unless noted.
The next assay concerns 786-0 renal. Conditions: 10 µM unless noted.
For a further assay, the system named is COLO 205 colon. Conditions: 10 µM unless noted.
A further assay has as its system NCI-H322M lung. Conditions: 10 µM unless noted.
The test system of the next assay is NCI-H226 lung. Conditions: 10 µM.

The panel holds about 83,000 compounds, 20% with a hit somewhere; the sample as a whole holds those more often.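 Testing used 96-well plates and a 48-hour single-concentration exposure. Example: -40 means 40% of the starting cells died.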 Values without a mark were called inactive. The source made the active and inactive calls. The calls were made as follows: active = growth percent below 10; inactive = the rest.

On to `O=C(CCc1nnc2sc(-c3ccccc3)nn12)c1nc2ccccc2[nH]1`, for which the growth in the assay with NCI-H23 lung was 79.7%; in the assay with HOP-62 NSCLC, 100%; in the assay on NCI-H460 lung, 99.8%; with HOP-92 NSCLC, 49.1%; in the assay with NCI-H522 lung, 91.2%; in the assay with A549/ATCC NSCLC, 99.3%. Moreover, the growth with 786-0 renal is 103%; with COLO 205 colon, 114%.

`COc1ccccc1CNCCCCCCCCCCCCN1C(=O)c2ccc3c4c(ccc(c24)C1=O)C(=O)N(CCCCCCCCCCCCNCc1ccccc1OC)C3=O`: the growth with NCI-H23 lung was -47.6% (active); in the assay with NCI-H322M lung it was 111%; with HOP-62 NSCLC it was 54.5%; with NCI-H522 lung it was 87%; in the assay on A549/ATCC NSCLC, 75.4%; in the assay with 786-0 renal it was -73.7% (active). In addition, the growth in the assay with COLO 205 colon is 109%.

For the compound `CC[Si](CC)(CC)OC1[C@@H](O[Si](CC)(CC)CC)[C@@H](CNC(=O)NC)O[C@H]1n1cnc2c(NC(=O)Nc3ccccc3)ncnc21` (stereo not given in full), the growth is 51.9% in the assay with NCI-H23 lung; 96.3% in the assay with NCI-H322M lung; 95.9% in the assay with HOP-62 NSCLC; 67.2% in the assay with HOP-92 NSCLC; 68.5% with A549/ATCC NSCLC; 89.6% with 786-0 renal. In the assay on COLO 205 colon, the growth is 99.1%.

Regarding `CCCCc1ccc(C(O)(CCN2CC3CCC(CC3)C2)c2ccccc2)cc1` (stereo not given), the growth in the assay on NCI-H23 lung was 87.7%; with HOP-62 NSCLC, 106%; with NCI-H460 lung, 107%; with HOP-92 NSCLC it was 75.4%; in the assay on NCI-H522 lung, 84.2%; in the assay with A549/ATCC NSCLC, 96.2%. Further, the results for the growth with 786-0 renal and in the assay on COLO 205 colon were 85.9% and 80.9%, respectively.

In the case of `COc1ccc(NC(=O)c2ccc3c(c2)nc(-c2ccc(Cl)cc2)n3-c2cc(C(C)(C)C)[nH]n2)cc1`, the growth in the assay on NCI-H226 lung was 91.5%; in the assay on NCI-H322M lung, 85.5%; with HOP-62 NSCLC it was 106%; with NCI-H460 lung it was 101%; in the assay on HOP-92 NSCLC, 59.3%; in the assay with NCI-H522 lung it was 73.7%. The growth is 79.7% in the assay with A549/ATCC NSCLC and 87.6% in the assay with 786-0 renal.

For the compound `CCOC(=O)c1cn2c3c(cc(F)cc3c1=O)C(CC)c1ccccc1C2` (stereo not given), the growth is 103% in the assay with NCI-H23 lung; 87.1% with NCI-H322M lung; 95.6% in the assay with HOP-92 NSCLC; 78.7% in the assay with NCI-H522 lung; 87.2% in the assay on A549/ATCC NSCLC; 93.2% in the assay with 786-0 renal. Also, in the assay with COLO 205 colon, the growth is 105%.

Take `Cc1nn(CC(=O)O)c2c1C(=O)CC(C)(C)C2`: the growth in the assay with NCI-H226 lung was 93.6%; in the assay with NCI-H322M lung it was 115%; with HOP-62 NSCLC, 91.1%; in the assay with NCI-H460 lung it was 107%; with HOP-92 NSCLC it was 95.5%; in the assay on NCI-H522 lung, 96.7%. Also, the values for the growth with A549/ATCC NSCLC, in the assay with 786-0 renal and in the assay with COLO 205 colon were 102%, 89.8% and 117%, respectively.

As for `COc1ccc(/C=C(\C#N)c2cc3ccccc3n2C)cc1`, the growth with NCI-H23 lung was 39.4%; in the assay on NCI-H322M lung, 48.3%; with HOP-92 NSCLC it was 76.5%; in the assay on A549/ATCC NSCLC it was 27.2%; in the assay with 786-0 renal, 32.9%; with COLO 205 colon, -17.8% (active).

`Oc1cccc(Nc2nc(-c3ccccn3)cs2)c1`: the growth in the assay with NCI-H23 lung is 107%; in the assay on NCI-H322M lung, 94.6%; in the assay with HOP-62 NSCLC, 98%; in the assay on HOP-92 NSCLC, 89%; with A549/ATCC NSCLC, 94.8%; in the assay with 786-0 renal, 102%. Moreover, in the assay with COLO 205 colon, the growth is 103%.

Consider `COc1ccc(C2CC(c3cc(OC)c(OC)c(OC)c3)=NN2c2ccc(S(N)(=O)=O)cc2)cc1` (stereo not given), for which the growth in the assay on NCI-H226 lung was 61.9%; in the assay on NCI-H322M lung, 67.6%; with HOP-62 NSCLC it was 67.3%; in the assay on NCI-H460 lung, 58.8%; with HOP-92 NSCLC, 27.8%; with NCI-H522 lung, 66.9%. Moreover, the growth is 44.5% in the assay with A549/ATCC NSCLC, 66.6% in the assay with 786-0 renal and 75.6% in the assay on COLO 205 colon.

Regarding `O=C1c2[nH]cc(CN[C@@H]3CCCN3)c2C(=O)c2c1c(O)c1ccccc1c2O`, the growth in the assay with NCI-H23 lung is -53.7% (active); with NCI-H322M lung, -95% (active); in the assay on HOP-62 NSCLC, -100% (active); with NCI-H522 lung, -85.1% (active); with A549/ATCC NSCLC, -93.1% (active); with 786-0 renal, -83.1% (active). In addition, the growth in the assay on COLO 205 colon is -79.8% (active).

Turning to `c1ccc2cc(-c3n(Cc4ccc5ccccc5n4)c4ccccc4[n+]3Cc3ccc4ccccc4n3)ccc2c1`, the growth with NCI-H23 lung is -16.5% (active); with NCI-H322M lung, 7.73% (active); in the assay on HOP-62 NSCLC, -7% (active); in the assay with HOP-92 NSCLC it was -31.6% (active); with A549/ATCC NSCLC, 6.23% (active); with 786-0 renal, 5.11% (active). Besides, in the assay on COLO 205 colon, the growth was -66.7% (active).

With `FC(F)(F)c1ccc2c(c1)n1cnnc1c1nncn21`, the growth is 103% with NCI-H23 lung; 113% in the assay on HOP-62 NSCLC; 110% in the assay on NCI-H460 lung; 88.7% in the assay on HOP-92 NSCLC; 97.1% in the assay on NCI-H522 lung; 101% in the assay on 786-0 renal. The growth in the assay with COLO 205 colon was 111%.

`Cc1cc(O)cc2c1[C@H]1CC[C@]3(C)[C@@H](O)CC[C@H]3[C@@H]1C=C2`: the growth in the assay with NCI-H23 lung is 90.5%; in the assay with HOP-62 NSCLC, 74.5%; with NCI-H460 lung, 104%; with HOP-92 NSCLC, 105%; in the assay on NCI-H522 lung, 43.2%; with A549/ATCC NSCLC, 86.9%. For the same compound, the growth in the assay with 786-0 renal is 99.5%; in the assay with COLO 205 colon, 108%.

These data come from PubChem BioAssay (NCI).
